Data taken from PubChem BioAssay.
For some assays here: Potency and affinity values are given separately. Active and inactive are the calls of the source.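 Rule for the calls, unless noted: active = calcium signal ratio cut to more than 3 SD under the fully stimulated control mean yet still positive, in both repeats and the primary screen; inactive = the rest.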

Experiments:
[1] = system: TRPC4 beta (transient receptor potential cation channel C4), mouse; assay: TRPC4 cation channel opening, retest – cell-based, Fluo4 calcium, HEK293 TRPC4beta/mu-opioid, duplicates, 10 µM, confirmation (AID 2426;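 active = fluorescence ratio normalized to control raised more than 50% in primary screen plus both repeat runs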;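 for activation: percent rise of integrated ratio over buffer wells lacking compound which define 0%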); conditions: Fluo4 calcium fluorescence, at 10 µM; hits give high values
[2] = system: transient receptor potential cation channel C4 beta (TRPC4), mouse; assay: TRPC4 cation channel opening, second retest – cell-based, second round, Fluo4, HEK293 TRPC4beta/mu-opioid, 1 µM, confirmation (AID 2461;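 active = primary screen active and over 50% activation in each of two duplicate runs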;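 for activation: 0% = wells without test compound as baseline of integrated fluorescence ratio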); conditions: Fluo4 calcium fluorescence, at 1 µM; hits give high values
[3] = system: TRPC4 (transient receptor potential cation channel C4 beta), mouse; assay: potentiation of DAMGO EC20 TRPC4 response – cell-based, second round, Fluo-4, HEK293 TRPC4beta/mu-opioid, 1 µM, confirmation (AID 2554;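 active = primary screen hit whose fluorescence ratio, in both repeats, exceeds the weak agonist control mean by 3 SD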); conditions: DAMGO EC20, Fluo-4 calcium flux, at 1 µM; hits give high values
[4] = system: TRPC4 beta (transient receptor potential cation channel C4), mouse; assay: potentiation of DAMGO EC20 TRPC4 response – cell-based, Fluo-4, HEK293 TRPC4beta/mu-opioid, confirmation (AID 2555;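 active = primary screen hit whose calcium fluorescence ratio, in both repeats, exceeds the weak agonist control mean by 3 SD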); conditions: DAMGO EC20, Fluo-4 calcium flux, at 10 µM; hits give high values
[5] = target: Short transient receptor potential channel 4 (Mus musculus) (UniProt Q9QUQ5); assay: blockers of DAMGO-evoked TRPC4 calcium flux – cell-based, Fluo4, HEK293 TRPC4beta/mu-opioid, confirmation (AID 2636;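 active = calcium signal cut by more than 3 SD below the full-agonist control yet still positive, in both repeats and the earlier primary screen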); conditions: at 10 µM; hits give high values
[6] = target: Short transient receptor potential channel 4 (Mus musculus) (UniProt Q9QUQ5); assay: blockers of DAMGO-evoked TRPC4 calcium flux – cell-based, second round, Fluo4, HEK293 TRPC4beta/mu-opioid, 1 µM, confirmation (AID 2637); conditions: at 1 µM; hits give high values
[7] = target: Short transient receptor potential channel 4 (Mus musculus) (UniProt Q9QUQ5); assay: potentiation of DAMGO-evoked TRPC4 calcium signal – cell-based, HEK293 TRPC4/mu-opioid, Fluo-4 calcium, EC20 DAMGO, dose response (AID 434941;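 active = earlier screen potentiator hit that boosts the TRPC4 ion channel at some dose, with a dose response; inactive = no potentiation, no dose response, or not a prior hit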;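 note: calcium entry triggered by an EC20 dose of DAMGO at the co-expressed mu-opioid receptor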); conditions: HEK293 TRPC4/mu-opioid cells, Fluo-4 calcium fluorescence; series mostly up to 20 µM
[8] = target: Short transient receptor potential channel 4 (Mus musculus) (UniProt Q9QUQ5); assay: block of DAMGO-driven TRPC4 calcium entry – cell-based, HEK293 TRPC4/mu-opioid, Fluo-4 calcium, dose response (AID 434942;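 active = primary screen inhibitor hit that blocks the TRPC4 channel at some tested dose, yielding a dose curve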); conditions: HEK293 TRPC4/mu-opioid cells, DAMGO-evoked Fluo-4 calcium ratio; series mostly up to 20 µM
[9] = target: Short transient receptor potential channel 6 (Mus musculus) (UniProt Q61143); assay: TRPC6 blockade by TRPC4 inhibitor hits – cell-based, HEK293, membrane potential dye, duplicate, selectivity assay for TRPC4 inhibitor project, confirmation (AID 434948;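 active = active in primary screen and both duplicates, each dropping signal beyond three positive-control SD with fluorescence still positive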); conditions: HEK293 TRPC6, membrane potential dye fluorescence, at 10 µM, stimulated with maximal-effect acetylcholine; hits give high values
[10] = target: Short transient receptor potential channel 6 (Mus musculus) (UniProt Q61143); assay: TRPC6 opening by TRPC4 activator hits – cell-based, HEK293, membrane potential dye, duplicate, selectivity assay for TRPC4 activator project, confirmation (AID 434950;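 active = membrane potential signal rise above negative control mean plus 3 SD in both duplicates, also active in the earlier TRPC4 screen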;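 for activation: 0% = buffer only wells and 100% = acetylcholine maximal-effect wells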); conditions: HEK293 TRPC6, membrane potential fluorescence, at 10 µM; activation: hits give high values; outcome: activation
[11] = target: Short transient receptor potential channel 6 (Mus musculus) (UniProt Q61143); assay: positive modulators of mouse TRPC6 channel – HEK293 cells, membrane potential dye, duplicate, selectivity assay for TRPC4 potentiator project, confirmation (AID 434952;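 active = compound raising the membrane signal above positive-control mean plus 3 SD in both repeats, and a primary screen hit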); conditions: HEK293 TRPC6, membrane potential dye fluorescence, at 10 µM, maximal acetylcholine added after compound; hits give high values
[12] = target: Short transient receptor potential channel 4 (Mus musculus) (UniProt Q9QUQ5); assay: calcium flux activators in TRPC4/5HT1a cells, counter-screen for TRPC4 activator project, cell-based, second counter screen, HEK293 TRPC4/5HT1a, Fluo-4 (AID 434977;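 active = calcium signal rise above buffer-control mean plus 5 SD in both duplicates, and also a hit in the primary screen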;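 for activation: plate controls were assay buffer for no effect and maximal serotonin response for full effect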); conditions: Fluo-4 calcium flux, at 10 µM; hits give high values
[13] = serotonin-gated TRPC4 signal block – cell-based, second counter screen, HEK293 TRPC4/5HT1a, Fluo-4, counter-screen for TRPC4 inhibitor project, confirmation (AID 434978;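 active = primary screen active whose calcium signal fell more than 3 SD beyond the full-serotonin control mean in both duplicate plates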;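 note: serotonin given first at submaximal then at maximal dose after compound preincubation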); conditions: Fluo-4 calcium flux, at 10 µM, serotonin added to trigger calcium flux; hits give high values
[14] = system: TRPC4 (mouse), co-expressed with 5HT1a in HEK293; assay: enhancement of serotonin-evoked TRPC4 response – cell-based, second counter screen, HEK293 TRPC4/5HT1a, Fluo-4, counter-screen for TRPC4 potentiator project, confirmation (AID 434979;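 active = signal rise over 3 SD above mean of control wells given weak agonist, in both repeats and first screen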); conditions: Fluo-4 calcium flux, at 10 µM, serotonin added at its EC20 dose; hits give high values
[15] = nonspecific calcium rise without TRPC4 – cell-based, HEK293 mu-opioid receptor line, counter-screen for TRPC4 activator project, confirmation (AID 449723;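 active = hit in primary screen, with calcium signal over 5 SD above buffer well mean in both duplicates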;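 note: counter screen cells carry the mu-opioid receptor alone and lack TRPC4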); conditions: HEK293 mu-opioid cells, Fluo-4 calcium fluorescence, at 10 µM; hits give high values
[16] = nonspecific potentiation of DAMGO calcium response – cell-based, HEK293 mu-opioid receptor line, counter-screen for TRPC4 allosteric potentiator project, confirmation (AID 449724;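 active = calcium signal rise more than 3 SD above the low-dose agonist control mean, in both duplicate plates and the primary screen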); conditions: HEK293 mu-opioid receptor cells, Fluo-4 calcium flux, at 10 µM, compound added before EC20 DAMGO stimulus; hits give high values

Short transient receptor potential channel 6 (Mus musculus), sequence (Q61143 whole entry, looked up): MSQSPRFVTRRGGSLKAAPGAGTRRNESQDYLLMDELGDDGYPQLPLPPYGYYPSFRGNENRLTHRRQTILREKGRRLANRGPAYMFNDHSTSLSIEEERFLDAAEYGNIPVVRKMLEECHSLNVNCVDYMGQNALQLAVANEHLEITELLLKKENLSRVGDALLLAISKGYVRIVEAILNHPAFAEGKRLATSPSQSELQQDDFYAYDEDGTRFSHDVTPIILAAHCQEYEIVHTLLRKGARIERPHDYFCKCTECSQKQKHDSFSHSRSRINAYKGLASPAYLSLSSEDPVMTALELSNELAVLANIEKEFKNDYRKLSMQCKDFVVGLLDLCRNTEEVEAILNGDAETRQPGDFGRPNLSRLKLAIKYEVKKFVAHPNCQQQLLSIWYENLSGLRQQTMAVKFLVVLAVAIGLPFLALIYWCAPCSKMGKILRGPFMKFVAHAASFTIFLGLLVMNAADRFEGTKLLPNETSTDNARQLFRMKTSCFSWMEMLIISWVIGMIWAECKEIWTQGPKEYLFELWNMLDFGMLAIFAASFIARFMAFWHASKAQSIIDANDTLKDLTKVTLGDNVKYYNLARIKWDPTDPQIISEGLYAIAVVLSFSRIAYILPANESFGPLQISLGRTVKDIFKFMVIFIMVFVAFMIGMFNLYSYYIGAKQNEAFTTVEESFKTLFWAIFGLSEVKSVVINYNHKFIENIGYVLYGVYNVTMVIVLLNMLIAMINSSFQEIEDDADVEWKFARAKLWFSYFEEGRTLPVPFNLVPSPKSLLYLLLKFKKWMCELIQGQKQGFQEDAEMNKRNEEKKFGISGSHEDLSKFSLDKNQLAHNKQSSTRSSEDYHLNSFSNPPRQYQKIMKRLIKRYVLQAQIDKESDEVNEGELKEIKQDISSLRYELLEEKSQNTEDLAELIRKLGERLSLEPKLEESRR
Short transient receptor potential channel 4 (Mus musculus), sequence (Q9QUQ5 whole entry, looked up): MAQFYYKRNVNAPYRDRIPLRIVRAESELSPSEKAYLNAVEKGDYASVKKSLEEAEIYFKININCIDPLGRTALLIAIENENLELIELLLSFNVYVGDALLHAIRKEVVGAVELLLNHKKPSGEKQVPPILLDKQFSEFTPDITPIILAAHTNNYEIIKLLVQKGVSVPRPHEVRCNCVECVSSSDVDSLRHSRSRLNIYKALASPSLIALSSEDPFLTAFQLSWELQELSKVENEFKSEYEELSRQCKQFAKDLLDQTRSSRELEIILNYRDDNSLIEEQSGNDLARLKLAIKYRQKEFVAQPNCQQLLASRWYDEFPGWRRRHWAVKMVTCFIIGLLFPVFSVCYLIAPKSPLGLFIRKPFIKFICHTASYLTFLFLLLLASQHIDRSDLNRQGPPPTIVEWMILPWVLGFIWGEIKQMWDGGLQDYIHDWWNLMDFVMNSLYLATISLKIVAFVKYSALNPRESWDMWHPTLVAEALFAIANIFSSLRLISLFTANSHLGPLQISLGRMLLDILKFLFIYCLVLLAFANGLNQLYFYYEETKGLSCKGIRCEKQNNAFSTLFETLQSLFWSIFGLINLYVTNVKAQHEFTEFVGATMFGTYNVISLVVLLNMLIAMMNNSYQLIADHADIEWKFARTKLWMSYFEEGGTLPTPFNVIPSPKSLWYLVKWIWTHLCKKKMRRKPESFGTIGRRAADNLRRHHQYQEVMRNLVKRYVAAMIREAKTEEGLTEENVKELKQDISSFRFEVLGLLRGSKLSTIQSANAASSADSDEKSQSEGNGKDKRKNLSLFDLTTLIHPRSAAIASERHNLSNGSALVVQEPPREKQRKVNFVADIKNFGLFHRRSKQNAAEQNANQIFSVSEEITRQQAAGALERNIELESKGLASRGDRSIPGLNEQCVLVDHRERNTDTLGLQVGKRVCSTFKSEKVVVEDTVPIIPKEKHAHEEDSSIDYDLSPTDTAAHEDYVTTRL

COc1ccccc1/C=C/CN1CCCC(CCC(=O)NCc2ccccc2F)C1 (centres undefined)
inactive: outcome [3] | outcome [4] | outcome [6] | outcome [7] | outcome [8] | outcome [9] | outcome [11] | outcome [13] | outcome [14] | outcome [15] | outcome [16]
active: activation [1] 98% | activation [2] 51% | inhibition [5] 53% | activation [10] 44% | activation [12] 32.5%

O=S(=O)(NCCc1csc(-c2ccccc2)n1)c1cccnc1
active: activation [1] 93% | activation [10] 59% | activation [12] 26.7%
inactive: outcome [2] | outcome [3] | outcome [4] | outcome [5] | outcome [6] | outcome [7] | outcome [8] | outcome [9] | outcome [11] | outcome [13] | outcome [14] | outcome [15] | outcome [16]

COc1ccc(CSCCN)cc1Cl
inactive: outcome [2] | outcome [3] | outcome [4] | outcome [5] | outcome [6] | outcome [7] | outcome [8] | outcome [9] | outcome [10] | outcome [11] | outcome [13] | outcome [14] | outcome [15] | outcome [16]
active: activation [1] 108% | activation [12] 27.1%

O=C(NCCc1cnc[nH]1)c1ccc(-c2ccccc2)cc1
inactive: outcome [2] | outcome [3] | outcome [4] | outcome [5] | outcome [6] | outcome [7] | outcome [8] | outcome [9] | outcome [11] | outcome [13] | outcome [14] | outcome [15] | outcome [16]
active: activation [1] 109% | activation [10] 59% | activation [12] 17.5%

COc1ccc(Cl)cc1C(=O)Nc1ccccc1N1CCN(C)CC1
active: activation [1] 120% | activation [12] 16%
inactive: outcome [2] | outcome [3] | outcome [4] | outcome [5] | outcome [6] | outcome [7] | outcome [8] | outcome [9] | outcome [10] | outcome [11] | outcome [13] | outcome [14] | outcome [15] | outcome [16]

CCOC(=O)C1(CCCc2ccccc2)CCN(Cc2cnn(C)c2)CC1
inactive: outcome [2] | outcome [3] | outcome [4] | outcome [5] | outcome [6] | outcome [7] | outcome [8] | outcome [9] | outcome [11] | outcome [12] | outcome [13] | outcome [14] | outcome [15] | outcome [16]
active: activation [1] 92% | activation [10] 69%

Cc1cccc(NC(=S)NCC(c2ccccc2)N(C)C)c1 (centres undefined)
inactive: outcome [3] | outcome [4] | outcome [5] | outcome [6] | outcome [7] | outcome [8] | outcome [9] | outcome [11] | outcome [12] | outcome [13] | outcome [14] | outcome [15] | outcome [16]
active: activation [1] 176% | activation [2] 152% | activation [10] 39.5%

S=C(NCCc1cnc[nH]1)NC1CCCC1
active: activation [1] 220% | activation [2] 135% | activation [12] 79.6%
inactive: outcome [3] | outcome [4] | outcome [5] | outcome [6] | outcome [7] | outcome [8] | outcome [9] | outcome [10] | outcome [11] | outcome [13] | outcome [14] | outcome [15] | outcome [16]

OCCC1CN(Cc2ccccc2-c2ccco2)CCN1Cc1ccccc1 (centres undefined)
inactive: outcome [1] | outcome [2] | outcome [3] | outcome [4] | outcome [5] | outcome [6] | outcome [7] | outcome [8] | outcome [9] | outcome [11] | outcome [13] | outcome [14] | outcome [15] | outcome [16]
active: activation [10] 63.5% | activation [12] 17.2%

CCCCN(CC)CCNc1c(N2CCN(C(=O)OCC)CC2)c(=O)c1=O
active: activation [1] 155% | activation [10] 30.5%
inactive: outcome [2] | outcome [3] | outcome [4] | outcome [5] | outcome [6] | outcome [7] | outcome [8] | outcome [9] | outcome [11] | outcome [12] | outcome [13] | outcome [14] | outcome [15] | outcome [16]

CCN1CCCC1CNS(=O)(=O)c1c(C)cc(C)cc1C (centres undefined)
active: activation [1] 95% | activation [10] 61.5% | activation [12] 20.3%
inactive: outcome [2] | outcome [3] | outcome [4] | outcome [5] | outcome [6] | outcome [7] | outcome [8] | outcome [9] | outcome [11] | outcome [13] | outcome [14] | outcome [15] | outcome [16]

CN(CCc1ccccn1)C(=S)Nc1cccc(S(=O)(=O)N(C)C)c1
inactive: outcome [2] | outcome [3] | outcome [4] | outcome [5] | outcome [6] | outcome [7] | outcome [8] | outcome [9] | outcome [10] | outcome [11] | outcome [13] | outcome [14] | outcome [15] | outcome [16]
active: activation [1] 111% | activation [12] 53.6%

CC(CN1CCCC(C(N)=O)C1)c1ccccc1 (centres undefined)
active: activation [1] 147% | activation [2] 65% | activation [10] 30.5% | activation [12] 42%
inactive: outcome [3] | outcome [4] | outcome [5] | outcome [6] | outcome [7] | outcome [8] | outcome [9] | outcome [11] | outcome [13] | outcome [14] | outcome [15] | outcome [16]

CCOC(=O)C1(CC2CCCCO2)CCN(Cc2cc(F)ccc2-n2cccn2)CC1 (centres undefined)
inactive: outcome [1] | outcome [2] | outcome [3] | outcome [4] | outcome [5] | outcome [6] | outcome [7] | outcome [8] | outcome [9] | outcome [11] | outcome [12] | outcome [13] | outcome [14] | outcome [15] | outcome [16]
active: activation [10] 76.5%
